High-throughput results: PubChem BioAssay, National Center for Advancing Translational Sciences (NCATS)
An excerpt weighted towards active compounds, which were near 14% of everything screened.
HADH2 inh: qHTS Assay for Inhibitors of HADH2 (Hydroxyacyl-Coenzyme A Dehydrogenase, Type II). 73,000 tested, 3.4% active. AID 886, 2007. recombinant HADH2, NADH fluorescence, beta-hydroxybutyryl-CoA. 3-hydroxyacyl-CoA dehydrogenase type-2 (Homo sapiens), Q99714. Potency, µM (top dose mostly 57.1 µM), usual class: inhibitors; further: nearly all actives have a fitted effect of over 60% in size
Target sequence (Q99714 whole entry, looked up, one chain of several): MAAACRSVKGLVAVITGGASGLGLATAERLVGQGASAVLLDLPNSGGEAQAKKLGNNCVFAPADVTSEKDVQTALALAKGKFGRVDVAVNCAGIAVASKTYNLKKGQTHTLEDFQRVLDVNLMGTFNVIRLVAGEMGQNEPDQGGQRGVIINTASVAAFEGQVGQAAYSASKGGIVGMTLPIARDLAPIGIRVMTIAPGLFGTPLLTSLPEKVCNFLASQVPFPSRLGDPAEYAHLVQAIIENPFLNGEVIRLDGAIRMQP
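Read-out: 360 nm excitation, 450 nm emission, kinetic over 4 min. Conditions: His-tagged human HADH2 20 nM, pH 9.0 Tris with Tween-20, 1 mM NAD+, 90 uM beta-hydroxybutyryl-CoA.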
HSD17B inhib: qHTS Assay for Inhibitors of HSD17B4, hydroxysteroid (17-beta) dehydrogenase 4 | 3-hydroxyacyl-CoA dehydrogenase type-2 (Homo sapiens), Q99714 | recombinant HSD17B10, NADH fluorescence kinetic | 75,000 tested, 7.6% active | Potency, µM (highest dose often 57.1 µM), usual class: inhibitors | AID 893, 2007;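 further: the protocol describes HADH2 (HSD17B10) and not the HSD17B4 of the title; nearly all actives have a fitted effect of over 70% in size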
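Enzyme plus compound, 15 min room temperature; substrate mix added (NAD+ 1 mM, beta-hydroxybutyryl-CoA 90 uM final); plates read kinetically for NADH fluorescence. HADH2 was His-tagged, E. coli-derived, 20 nM.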
CRE Fsk mod: Cell signaling CRE-BLA (Fsk stim); 71,000 tested, 2.5% active; CHO CRE-bla reporter (cAMP response element driving beta-lactamase), forskolin EC10, beta-lactamase ratio; Potency, µM (doses to about 38.2 µM), actives largely listed as activators; active means well fitted activation curve with a large enough effect in the signal ratio, with a control signal flat, not every such curve was filed as active; inconclusive means small, poorly fitted or top-dose-only effect, or effect the other way, or a change in a side signal; the % refers to the signal ratio
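Titrated compounds plus EC10 NKH 477 on CHO CRE-bla cells, 3 h, 37 °C. CCF4, 2 h RT. Ratio 460/530 nm → AC50.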
A350 autofl: qHTS Assay for Spectroscopic Profiling in A350 Spectral Region; max dye-equivalent concentration, M; 59,000 tested, 11% active; Compound autofluorescence, 340/450 nm, Alexa 350 dye-equivalents; stronger effect = higher value; in the data active means max dye-equivalent concentration above about 10 nM; inconclusive means mostly about 1.1 nM to 9.6 nM
4-MU autofl: qHTS Assay for Spectroscopic Profiling in 4-MU Spectral Region. compound autofluorescence, 340/450 nm, 4-MU equivalents; stronger effect = higher value. max dye-equivalent concentration, M. 59,000 tested, 11% active. AID 589, 2007; in the data active means max dye-equivalent concentration above about 10 nM; inconclusive means mostly about 1.1 nM to 9.6 nM
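Compounds in 100 mM Tris, pH 8.0, incubated 15 min at room temperature, then fluorescence read at 340 nm excitation/450 nm emission. Signal converted to 4-MU dye-equivalent concentration using an on-plate six-point 4-MU standard curve.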
AID923: qHTS Assay for Allosteric/Competitive Inhibitors of Caspase-1: Spectroscopic Profiling in AFC Spectral Region | compound fluorescence, AFC spectral region (405/520 nm) | Potency, µM (top dose mostly 57.5 µM), actives largely listed as activators | 75,000 tested, 1.1% active | AID 923, 2007
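Baseline compound fluorescence (AFC region, 405 nm ex/520 nm em) taken from the intercept of kinetic reads with 50 nM caspase-1 and 5 uM Ac-WEHD-AFC; normalized to an on-plate AFC standard curve; compounds titrated up to 57 uM.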
Of the large screens only hits and unclear results are named; the others gave an inactive call. Unless noted, the call rests on the fitted dose curve; in most records, active means well fitted curve in the direction sought with a large enough effect; inconclusive means small, poorly fitted or top-dose-only effect, or another doubt; inactive means no such curve, though single readings can be large; an effect the other way counts as inactive or inconclusive.

CCNCCC1(CC)C(=O)NC(=O)NC1=O	none
Nc1ncnc2c1ncn2[C@@H]1O[C@@H](COP(=O)(O)CP(=O)(O)OP(=O)(O)O)[C@H](O)[C@@H]1O	none
COc1ccc2c(c1O)-c1c(OC)c(OC)cc3c1[C@H](C2)N(C)CC3	HSD17B inhib inconclusive
O=Nc1ccc(Nc2ccccc2)cc1	HADH2 inh 3.2µM, CRE Fsk mod inconclusive (no result: A350 autofl, 4-MU autofl)
CCOC(=O)c1c(-c2ccc(OC)cc2)oc2ccc(OC(=O)N(C)C)cc12	HSD17B inhib 25µM, CRE Fsk mod inconclusive, A350 autofl 3.5e-07M, 4-MU autofl 4.2e-07M
O=c1c2ccccc2[se]n1-c1ccccc1	HADH2 inh 2.5µM, HSD17B inhib 0.79µM, CRE Fsk mod inconclusive, A350 autofl inconclusive, 4-MU autofl inconclusive
CC1(C)[C@@H]2CC[C@]1(C)CN(CCC[N+](C)(C)C)C2	none
O=c1[nH]c(=O)n(CCc2ccc(F)cc2)c(O)c1C=NCCCN1CCOCC1	A350 autofl inconclusive, 4-MU autofl inconclusive
Nc1ccccc1	none (no result: A350 autofl, 4-MU autofl)
CCCC[C@@H]1C[C@H]1C(NP(=O)(c1ccccc1)c1ccccc1)c1ccc(Cl)cc1 (stereo not given in full)	none (no result: HSD17B inhib, A350 autofl, 4-MU autofl, AID923)
c1ccc(-c2ccccc2)cc1	none (no result: A350 autofl, 4-MU autofl)
CCOC(=O)C1CCN(/C=C2/C(=O)NC(=O)N(Cc3ccco3)C2=O)CC1	HADH2 inh 16µM, HSD17B inhib inconclusive (no result: A350 autofl, 4-MU autofl)
O=C(N1CCOCC1)C1(c2ccccc2)CCNCC1	none
CSc1ccc2c(c1)c(CCN)c(C)n2Cc1ccccc1Cl	A350 autofl 1.1e-08M, 4-MU autofl 1e-08M
O=c1oc(Cl)c(Cl)c2ccccc12	HADH2 inh 3.2µM, A350 autofl inconclusive, 4-MU autofl inconclusive
C[C@@H]1O[C@@H](O[C@H]2C[C@@H](O)[C@]3(CO)[C@@H]4[C@@H](O)C[C@]5(C)[C@H]([C@@H]6COC(=O)C6)CC[C@@]5(O)[C@H]4CC[C@@]3(O)C2)[C@H](O)[C@H](O)[C@@H]1O	none
CN1CCN(c2nccc3c2ncn3C)CC1	none
CCCN1CCc2cccc3c2[C@@H]1Cc1ccc(O)c(O)c1-3	HADH2 inh 0.5µM, HSD17B inhib 20µM, A350 autofl 1.7e-08M, 4-MU autofl 1.9e-08M
O=C1NC(=O)C2(Cc3ccccc3N3CCCC32)C(=O)N1c1ccccc1 (stereo not given)	HSD17B inhib inconclusive, CRE Fsk mod inconclusive, A350 autofl 2.1e-08M, 4-MU autofl 1.9e-08M
COc1ccc2c(c1O)-c1cccc3c1[C@H](C2)N(C)CC3	HADH2 inh 20µM, HSD17B inhib 25µM, A350 autofl 1.1e-08M, 4-MU autofl 1.2e-08M
CN1C(=O)N(C)C(=O)C2(Cc3cc(N)ccc3N3CCN(c4ccccc4F)CC32)C1=O (stereo not given)	CRE Fsk mod inconclusive
Cc1c(N=Cc2c(O)n(CCc3ccc(F)cc3)c(=O)[nH]c2=O)c(=O)n(-c2ccccc2)n1C	A350 autofl 4.4e-08M, 4-MU autofl 6.1e-08M (no result: HADH2 inh, HSD17B inhib, CRE Fsk mod, AID923)
c1ccc(Nc2ccc(Nc3ccccc3)cc2)cc1	HADH2 inh inconclusive, HSD17B inhib 32µM (no result: A350 autofl, 4-MU autofl)
COc1cccc(Oc2c(C)oc3cc(OC(=O)N(C)C)ccc3c2=O)c1	HADH2 inh inconclusive, HSD17B inhib inconclusive, A350 autofl 1.2e-05M, 4-MU autofl 9.3e-06M
O=C(O)C(Oc1nc(=S)[nH]c(=S)[nH]1)(c1ccc(Cl)cc1)c1ccc(Cl)cc1	none
C[C@@]12CC[C@H]3[C@@H](CCC4=CC(=O)CC[C@]43C)[C@H]1CCC2=O	none (no result: HSD17B inhib, AID923)
Nc1ccccc1N=Cc1c(O)n(CCC2=CCCCC2)c(=O)[nH]c1=O	CRE Fsk mod inconclusive, A350 autofl inconclusive, 4-MU autofl 2.6e-08M
Cc1oc2ccc(OC(=O)N(C)C)cc2c1C(=O)OC(C)C	CRE Fsk mod inconclusive
Oc1ccc([C@H](O)[C@@H]2CCCCN2)cc1O	HADH2 inh 1µM, A350 autofl inconclusive
N[C@H](Cc1ccc2oc3cc(=O)c4ccccc4c-3nc2c1)C(=O)O	CRE Fsk mod inconclusive, A350 autofl inconclusive
O=C1c2ccccc2C(=O)N1SC1CCCCC1	HADH2 inh 2µM, HSD17B inhib inconclusive
CCC(N)C(O)c1ccc(O)c(O)c1 (stereo not given)	none (no result: HADH2 inh, CRE Fsk mod, A350 autofl, 4-MU autofl)
c1ccc(N=Nc2ccccc2)cc1	none (no result: A350 autofl, 4-MU autofl)
Oc1ccccc1-c1ccccc1	HSD17B inhib 32µM (no result: A350 autofl, 4-MU autofl)
COc1cc2c(cc1O)CCN[C@H]2C	HADH2 inh inconclusive, CRE Fsk mod inconclusive, A350 autofl 1e-07M, 4-MU autofl 1e-07M (no result: HSD17B inhib, AID923)
CN(C)C(=O)Oc1ccc(OC(=O)c2ccccc2)cc1	none
C[C@@]12CC[C@H](O)C[C@@H]1CC[C@H]1[C@H]2C[C@@H](O)[C@]2(C)[C@@H](C3=CC(=O)OC3)CC[C@@]12O	none (no result: HSD17B inhib, AID923)
CN1CCN(c2ccc3ccccc3n2)CC1	A350 autofl 1.6e-08M, 4-MU autofl 1.7e-08M
